APEX1 inh – APE1 (human) endonuclease inhibition; Potency, µM (highest dose often 65.8 µM), for the others: top-dose activity change, negative = inhibition, hits mostly inhibitors; AID 2517; hit rate 0.35% among 350,000; recombinant APE1, TAMRA/BHQ-2 abasic DNA cleavage fluorescence;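 also: plate controls were vehicle for no effect and reference inhibitor for full effect; nearly all actives have a fitted effect of over 55% in size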
Target sequence (P27695 whole entry, looked up): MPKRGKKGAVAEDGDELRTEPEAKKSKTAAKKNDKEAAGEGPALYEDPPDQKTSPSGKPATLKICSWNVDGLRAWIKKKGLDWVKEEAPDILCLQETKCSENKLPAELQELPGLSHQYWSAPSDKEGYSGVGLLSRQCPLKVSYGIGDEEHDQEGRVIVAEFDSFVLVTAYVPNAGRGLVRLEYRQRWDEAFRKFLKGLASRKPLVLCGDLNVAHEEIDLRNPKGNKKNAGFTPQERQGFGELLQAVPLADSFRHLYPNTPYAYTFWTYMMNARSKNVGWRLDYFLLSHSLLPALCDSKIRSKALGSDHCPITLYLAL
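Quantitative HTS: incision of a TAMRA/BHQ-2 double-stranded substrate bearing a tetrahydrofuran abasic site by 0.75 nM APE1 raises fluorescence. Substrate 50 nM final, added after 15 min compound preincubation at room temperature; progress as third-minus-first kinetic read difference.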
TDP1 inh – TDP1 (human) enzyme inhibition. Potency, µM (top dose mostly 130 µM), inactives show top-dose activity change, negative = inhibition, usual class: inhibitors. recombinant TDP1, AlphaScreen DNA substrate cleavage. Q9NUW8. AID 485290. hit rate 0.28% among 350,000; also: nearly all actives have a fitted effect of over 40% in size
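Tdp1 1 nM final; 15 min RT w/ cpd; substrate 15 nM, 5 min; beads 10 ug/ml, 10 min; AlphaScreen read. Neg ctrl: no enzyme.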
LMNA splice mod – LMNA splicing modulation. hit rate 0.01% among 200,000. Potency, µM (doses to about 46.1 µM), for inactives: at the top dose ratio change, negative = inhibition, hits mostly inhibitors. HeLa LMNA splicing GFP/RFP minigene ratio, 48 h. AID 1487; active = well fitted inhibition curve with a large enough effect in the signal ratio, with a control signal flat, not every such curve was filed as active; inconclusive = small, poorly fitted or top-dose-only effect, or effect the other way, or a change in a side signal; the % refers to the signal ratio
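S3 HeLa stable clones carrying a lamin A-EGFP splicing minigene plus DsRed2 were seeded at 600 cells/well in Opti-MEM with 2% FBS, pin-dosed and incubated 48 h at 37°C. Acumen cytometry (488 nm) gave the GFP/RFP total-intensity ratio.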
BLM helicase inh – inhibitors of human Bloom syndrome helicase BLM | P54132 | recombinant BLM DNA unwinding, fluorescence dequenching | Potency, µM (highest dose often 56.1 µM), for the others: top-dose activity change, negative = inhibition, hits mostly inhibitors | hit rate 0.2% among 350,000 | AID 2528;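 also: plate controls were vehicle for no effect and no enzyme for full effect; nearly all actives have a fitted effect of over 35% in size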
RECQ1 inh-1 – RECQ1 (human) helicase inhibition; P46063; RECQ1 DNA unwinding, red fluorescence kinetic read; Potency, µM (titrated, usually from 57.3 µM), for inactives: at the top dose activity, negative = inhibition, hits mostly inhibitors; hit rate 0.54% among 240,000; AID 2549;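 also: plate controls were vehicle for no effect and no enzyme for full effect; nearly all actives have a fitted effect of over 30% in size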
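RECQ1T1 50 nM; forked duplex (20 bp + 30-nt ss tails) 200 nM, ATP 2 mM final; pH 8.0, 2 mM MgCl2, 2.5 ug/ml poly(dI-dC); 15 min compound preincubation; discontinuous kinetic read over 2 h at RT.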
KAT2A inh – blocks human GCN5L2 histone acetyltransferase | GCN5L2 HAT assay, ThioGlo1 CoA-SH fluorescence | Potency, µM (doses to about 58.9 µM), inactives show at the highest dose activity change, negative = inhibition, hits mostly inhibitors | hit rate 0.21% among 390,000 | AID 504327
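Fluorescence readout, Ex340nm/Em540nm: ThioGlo1 (50uM final) reacts with free CoA thiol released as 20nM GCN5L2 acetylates H3(1-25) peptide (75uM) using acetyl-CoA (70uM). Compound and enzyme sat 15 min beforehand; 20 min room-temperature reaction.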
RECQ1 inh conf – confirmation of human RECQ1 helicase inhibitors; shares compounds with RECQ1 inh-1; RECQ1 helicase DNA unwinding, fluorescence; Potency, µM (doses to about 229 µM), without a hit: at the highest dose activity change, negative = inhibition, most hits filed as inhibitors; hit rate 28% among 610; also: nearly all actives have a fitted effect of over 45% in size
RECQ1 ADP FP – ADP displacement flagged in RECQ1 inhibitor counter-screen; Potency, µM (highest dose often 228 µM), without a hit: at the top dose activity change, negative = inhibition, most hits filed as inhibitors; hit rate 27% among 530; shares compounds with RECQ1 inh-1; ADP fluorescence polarization displacement counterscreen; also: nearly all actives have a fitted effect of over 45% in size
RECQ1 inh-2 – confirmation of human RECQ1 helicase inhibitors. shares compounds with RECQ1 inh-1. recombinant RECQ1 DNA unwinding, red fluorescence. Potency, µM (doses to about 119 µM), inactives show top-dose activity, negative = inhibition, usual class: inhibitors. hit rate 15% among 1,100; also: nearly all actives have a fitted effect of over 50% in size
Active calls of the source: *; i = inactive; ? = inconclusive; · = not tested or not shown; [ ] = remark or other dose. In the library only some 0.9% were active in any assay of this set; here they are far more common. Unless noted, calls follow the shape of the dose curve; as a rule, active = well fitted curve in the direction sought with a large enough effect; inconclusive = small, poorly fitted or top-dose-only effect, or another doubt; inactive = no such curve, though single readings can be large; an effect the other way counts as inactive or inconclusive. Unless noted, % is scaled to controls: 0 for no effect and ±100 for the full control effect; potency is read from the fitted curve at half-maximal effect.

SMILES	APEX1 inh	TDP1 inh	LMNA splice mod	BLM helicase inh	RECQ1 inh-1	KAT2A inh	RECQ1 inh-2	others
O=C(OCC#CCSc1nnc(-c2cccc3ccccc23)o1)c1sc2ccccc2c1Cl	·	-2%	·	·	·	·	·
CCCCN(c1ccccc1)S(=O)(=O)c1ccc2c(c1)CCN2C(=O)CCC(=O)O	-9%	1%	-21%	-4%	-10%	0%	·	RECQ1 inh conf=0%;RECQ1 ADP FP=?
CCN(CC)C(=O)CSc1nc2ccccc2c(=O)n1-c1cccc(OC)c1	-1%	3%	10%	-2%	15%	3%	·
C=C1c2cccc(OC)c2O[C@H](C(=O)OCC)[C@@H]1CC(CC)CCCC (some centres not stated)	-31%	?	·	-8%[75.6 µM]	0%[81.1 µM]	-15%	·
CCOC(=O)c1c(-n2cnnn2)sc2c1CCCC2	-8%	0%	·	-2%	1%	-8%	·
COc1cc(-c2nnc(SCc3cc(=O)oc4cc(O)c(O)cc34)o2)cc(OC)c1OC	2µM*	·	?	10µM*	1.8µM*	?	?	RECQ1 inh conf=3.5µM*;RECQ1 ADP FP=126µM*
COC(=O)C[C@](O)(CCCC(C)(C)O)C(=O)O[C@@H]1C(OC)=CC23CCCN2CCc2cc4c(cc2[C@H]13)OCO4 (some centres not stated)	-6%	·	·	·	·	·	·
COc1cc([C@@H]2c3cc4c(cc3C(O[C@@H]3O[C@@H]5COC(c6cccs6)O[C@H]5[C@H](O)[C@H]3O)C3COC(=O)[C@@H]32)OCO4)cc(OC)c1O (some centres not stated)	-1%	·	·	·	·	·	·
Cc1cc(N)c2ccccc2n1	24%	-2%	·	-8%	-12%	-7%	·
CSc1ccc(S(=O)(=O)NCC(=O)OC2CCOC2=O)cc1[N+](=O)[O-] (configuration not stated)	-35%	·	·	·	·	-4%	·
O=C(NC(Cc1c[nH]c2ccccc12)C(=O)O)/C(=C/c1ccc2c(c1)OCO2)NC(=O)c1ccccc1 (configuration not stated)	-5%	0%	0%[9.22 µM]	-1%	-5%	-9%	·	RECQ1 inh conf=4%;RECQ1 ADP FP=?
Cc1ccc(C2C(C#N)=C(N)Oc3c2oc(CO)cc3=O)o1 (configuration not stated)	?	·	12%	-1%	40µM*	-7%	8%
Cc1nnc2ccc(-c3cccc(NC(=O)Cc4cccs4)c3)nn12	3%	-2%	0%[9.22 µM]	-13%	?	-15%	-25%
COCCn1c(SCc2nc3sc(C(=O)OC)c(C)c3c(=O)[nH]2)nc2ccccc21	0%	2%	17%	-5%	-4%	21%	·
CCOC(=O)/C=C(C)/C=C/C=C(C)/C=C/c1c(C)cc(OC)c(C)c1C	·	·	·	-5%	·	-10%	·
Cc1ccc(NC(=O)COC(=O)CNC(=O)c2cccc([N+](=O)[O-])c2)cc1S(=O)(=O)N1CCCCCC1	?	6%	8%	-9%	32µM*	-12%	-16%
C=C1CCN(C(C(=O)O)C(C)C)S(=O)(=O)c2ccccc21 (configuration not stated)	22%	2%	·	3%	16%	·	·
Cc1ccc(NC(=O)c2ccccc2NS(=O)(=O)c2ccc(Cl)s2)cc1	16%	6%	?	-6%	40µM*	-8%	-18%
Cc1cccc(N2CCN(C(=O)CCS(=O)(=O)c3ccc(Br)cc3)CC2C)c1 (configuration not stated)	-2%	·	·	-28%	35µM*	?	40µM*
O=C(O)CC(CNC(=O)C1CCCN1C(=O)OCc1ccccc1)c1ccccc1 (configuration not stated)	9%	·	·	-5%	·	-4%	·
Cc1nc(C)c(C(=O)Nc2ncc([N+](=O)[O-])s2)o1	?	?	?	-19%	?	?	?
COc1ccc(Nc2ccccc2N)cc1	-5%	6%	?	-24%	22µM*	0%	45µM*
Cc1csc(CNc2ncnc3cc(-c4ccc5c(c4)OCO5)ccc23)n1	·	0%	·	·	·	·	·
O=c1cc(-c2ccccc2F)[nH]c2cc3c(cc12)OCO3	·	·	·	·	·	-11%	·
Cc1c(C(=O)N(C)c2cccc(C(F)(F)F)c2)sc2nc3n(c(=O)c12)CCCCC3	·	5%	?	-2%	·	?	·
SMILES	APEX1 inh	TDP1 inh	LMNA splice mod	BLM helicase inh	RECQ1 inh-1	KAT2A inh	RECQ1 inh-2	others
O=C(CSc1nnc(-c2ccco2)n1Cc1ccccc1)c1ccc(F)cc1	1%	-14%	1%	-13%	?	-9%	-17%
CC(=O)NCCNc1nc(-c2cccnc2)nc2ccccc12	0%	·	1%	-6%	4%	-8%	·
COC(=O)c1cc(O)cc(OC)c1Oc1cc(C)cc(O)c1C(=O)O	0.63µM*	·	·	8.9µM*	22µM*	-11%	5µM*
CCOC(=O)Cc1cc(=O)c2c(=O)n(-c3ccccc3)[nH]c2[nH]1	-8%	2%	-5%	-1%	?	0%	-1%
CSc1ccc(S(=O)(=O)NCC(=O)OCC(=O)N2CC(C)CC(C)C2)cc1[N+](=O)[O-] (configuration not stated)	-16%	2%[0.505 µM]	·	·	·	?	·
CCOC(=O)c1ccc(N2C(=O)C3CC=CCC3C2=O)cc1 (configuration not stated)	0%	6%	-8%	-2%	-11%	-3%	·
COc1ccccc1C(=O)Nc1ccc(-c2nnc(SCC(=O)O)n2C)cc1	-5%	5%	0%	-4%	i	-12%	·	RECQ1 inh conf=17%;RECQ1 ADP FP=-11%
COc1ccc2[nH]c3c(C)c4ccncc4c(C)c3c2c1	7.9µM*	6%	?	42%	22µM*	-4%	7.9µM*
C[n+]1cccc2c(Br)ccc([O-])c21	-11%	-5%	·	20µM*	32µM*	-10%	-12%
NC(=O)C1CCN(c2nc(-c3cccc4sc5ccccc5c34)cs2)CC1	-3%	·	·	·	·	·	·
Nc1nc(Nc2ccccc2)nc(NCc2ccco2)c1[N+](=O)[O-]	0%	11%	10%	?	?	-6%	79µM*
